# Measurements reported in PubChem BioAssay AID720648 (The Scripps Research Institute Molecular Screening Center, 2013).
# The whole screen tested about 370,000 compounds, of which about 3,100 (0.84%) were called active. The entries come from a sample that favours actives as a whole. A number with no mark means an inactive call.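 Rule for the calls: active = inhibition above the mean of compounds lying between control limits plus 3 SD, set per campaign (cut at about 8.5% in these data); inactive = the rest.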
# Target: Disintegrin and metalloproteinase domain-containing protein 17 (Homo sapiens) (UniProt P78536)
# Assay: ADAM17 inhibitors, primary screen, biochemical, QFRET (AID 720648);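 note: 0% = DMSO-only wells as the low control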
# Settings: recombinant ADAM17, EDANS/DABCYL FRET peptide cleavage; at 6.95 µM; hits give high values
# Disintegrin and metalloproteinase domain-containing protein 17 (Homo sapiens), sequence (P78536 215-824 limits assumed): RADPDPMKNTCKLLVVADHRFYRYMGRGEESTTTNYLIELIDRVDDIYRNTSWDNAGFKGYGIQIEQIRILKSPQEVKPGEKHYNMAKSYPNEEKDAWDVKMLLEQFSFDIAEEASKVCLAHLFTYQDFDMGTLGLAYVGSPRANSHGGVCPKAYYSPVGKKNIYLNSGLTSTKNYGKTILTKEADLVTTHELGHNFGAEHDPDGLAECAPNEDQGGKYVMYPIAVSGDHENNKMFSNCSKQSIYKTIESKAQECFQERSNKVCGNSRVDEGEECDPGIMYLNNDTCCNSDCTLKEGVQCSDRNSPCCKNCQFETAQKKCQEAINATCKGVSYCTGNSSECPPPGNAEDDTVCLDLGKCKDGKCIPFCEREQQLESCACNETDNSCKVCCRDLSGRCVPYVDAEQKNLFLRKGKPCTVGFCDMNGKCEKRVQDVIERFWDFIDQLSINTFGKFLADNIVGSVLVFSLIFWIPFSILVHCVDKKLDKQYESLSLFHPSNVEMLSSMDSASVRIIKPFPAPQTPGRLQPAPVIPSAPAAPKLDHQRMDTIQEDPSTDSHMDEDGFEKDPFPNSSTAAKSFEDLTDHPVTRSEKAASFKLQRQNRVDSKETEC
row,SMILES,inhibition
1,O=C(CSCc1ccc([N+](=O)[O-])cc1)Nc1cccc(C(=O)Nc2ccccc2C(=O)O)c1,0.74%
2,COC(=O)c1cccc(Cn2ccc3ccc(-c4ccc5ccn(C(=O)c6ccccc6C)c5c4)cc32)c1,-5.84%
3,Cc1ccc(NC(=O)Nc2cc(C)nn2-c2ccccc2)cc1,-1.4%
4,CCCn1nc(C(=O)NNC(=O)CCOc2ccccc2OCC)c2ccccc2c1=O,-0.01%
5,CCC(=O)OCCCN1C(=O)CCC12CCC(c1ccccc1)CC2 (centres undefined),0.25%
6,O=C(Nc1cc(F)cc(F)c1)OC1CCC12CCC(c1ccccc1)CC2 (centres undefined),3.79%
7,CN(C)[C@H]1CCN(c2cccc3c2S(=O)(=O)N2CC[C@H](C2)O3)C1,-2.38%
8,Nn1c(SCC(=O)Nc2cccc3ccccc23)nnc1-c1cc(-c2ccc(F)cc2)n[nH]1,-1.2%
9,C=CCC[C@H](Cc1ccc(F)cc1)C(=O)OC[C@@H](NC(=O)[C@@H](CC=C)CC(=O)N[C@H](CO)Cc1ccccc1)C(C)(C)C,4.84%
10,C/C(Cl)=C\Cn1c(Nc2cccc(C)c2)nc2c1c(=O)n(C)c(=O)n2C,1.3%
11,CC1CC(=O)N(CC(=O)Nc2cccc(Cl)c2)c2ccccc2S1(=O)=O (centres undefined),0.03%
12,Cc1ccc(-c2nnc(SCC(=O)Nc3ccc(Oc4ccccc4)cc3)n2Cc2ccco2)cc1,9.36% (active)
13,COc1ccc(CC(N)c2csc(NC(=O)NC(c3ccccc3)c3ccccc3)n2)cc1 (centres undefined),8.79% (active)
14,C[C@H]1CN([C@@H](C)CO)C(=O)c2cc(-c3cccc(F)c3)cnc2O[C@@H]1CN(C)S(C)(=O)=O,1.1%
15,CCOC(=O)c1c(Cc2ccc(Cl)cc2)c[nH]c1C,11.1% (active)
16,NS(=O)(=O)c1ccc(NC(=O)COC(=O)C2(c3ccc(F)cc3)CCCC2)cc1,10.8% (active)
17,COC(=O)C1CN(CCc2ccccc2)CCS(=O)(=O)N1Cc1ccc(F)cc1 (centres undefined),-9.15%
18,CCOC(=O)c1ccc(CS(=O)c2ccc(Cl)cc2)o1 (centres undefined),-2.74%
19,COc1ccc(C(=O)NC2CC(C)(C)NC(C)(C)C2)cc1OC,-2.12%
20,Nc1[nH]c(/C=C2/CCCCC2n2[nH]c(=O)n(-c3ccccc3)c2=O)c(Cc2ccccc2)[n+]1Cc1ccccc1 (centres undefined),-3.48%
21,CCOc1ccc(OCC)c(-c2c(=O)n(OCc3ccc(Cl)cc3)c3ccccc3[n+]2[O-])c1,9.36% (active)

row,SMILES,inhibition
1,COc1ccnc(NC(=S)N2CCN(c3ncc(C(F)(F)F)cc3Cl)CC2)c1,-3.73%
2,CC(C)(C)c1ccc(Cn2nnc3c(=O)[nH]c(C4CCCN(C(=O)c5ccco5)C4)nc32)cc1 (centres undefined),-1.56%
3,O=C(N1CCOCC1)N1CC[C@H]2[C@H](CCCN2Cc2ccc(F)cc2)C1,-3.39%
4,O=C(COc1ccc(Cl)cc1)N1CCN(c2cccc(C(F)(F)F)c2)CC1,13.9% (active)
5,COc1cc(NC(=O)CCS(=O)(=O)c2ccc3c(c2)oc(=O)n3C)cc(OC)c1,8.71% (active)
6,CC(C)c1ccc(S(=O)(=O)N2CCN(C(C)C(=O)NC3CCCC3)CC2)cc1 (centres undefined),0.12%
7,O=C(CN1CCN(c2ncc(C(F)(F)F)cc2Cl)CC1)Nc1ccc2c(c1)OCO2,-4.94%
8,O=C(CC(=O)N/N=C\c1cccc(Cl)c1Cl)NCc1ccccc1,-1.85%
9,Cc1ccc(/C=N/NC(=O)CSc2nc3ccccc3o2)cc1,10.3% (active)
10,Cc1ccc(CN2CCCCC(NC(=O)C3CCCCC3)C2=O)cc1 (centres undefined),1.84%
11,CC(C)CNc1cccc2c1S(=O)(=O)N(Cc1cn(Cc3ccc(Cl)cc3)nn1)Cc1ccccc1O2,-4.11%
12,CCOC(=O)[C@@]12CN(C(=O)OC(C)(C)C)CC=C1N(Cc1ccc(OC)cc1)C(=O)[C@H]2CC(=O)NCc1ccc(OC)c(OC)c1,1.15%
13,Cc1onc(C(=O)NN)c1-c1csc(COc2ccccc2)n1,9% (active)
14,COc1ccc(-c2cc(-c3nnc(SCC(=O)Nc4cccc5ccccc45)n3N)[nH]n2)cc1,-3.93%
15,C[C@H]1[C@H](NC(=O)c2cccc(N(C)C)c2)CC[C@@]23CCCN2C(=O)CCC[C@@H]13,-31.1%
16,COC(=O)[C@]12C[C@H](CC(=O)NCc3ccccc3)C(=O)N(Cc3ccccc3)C1=C[C@H](COCc1ccccc1)O[C@@H]2C,1.65%
17,COc1ccc(CC(N)c2csc(NC(=O)Nc3ccc(C(C)C)cc3)n2)cc1 (centres undefined),2.77%
18,O=C(CN1CCCCCC1)Nc1ccc(S(=O)(=O)N2CCCCC2)cc1,-1.57%
19,Clc1ccc(-n2c(SC/C=C/c3ccccc3)nnc2-c2ccco2)cc1,8.36%
20,CCN(c1ccc(NC(=O)COC(=O)CCc2nc3ccccc3n2-c2ccccc2)cc1)C(C)C,4.08%
21,C[C@H](C(=O)N(C)c1ccccc1)[C@@H](O)c1ccc2ccccc2c1,-5.59%

row,SMILES,inhibition
1,CN(Cc1ccc(F)cc1)C(=O)COc1ccc2ccccc2c1,-3.83%
2,COc1ccc(C(=O)Nc2ccc(C3(C#N)CCCC3)cc2)cc1OC,8.73% (active)
3,CCOC(=O)[C@]12CCCC3=C1N(CCC3)C(=O)[C@@H](CC(=O)NCC13CC4CC(CC(C4)C1)C3)C2,0.7%
4,O=C(NC1CCC1)c1ccc(C#Cc2cccc(F)c2)c[n+]1[O-],-5.18%
5,O=C(C[C@H]1C(=O)N(c2ccc(F)c(F)c2)C[C@@H]1Cc1ccccc1)Nc1ccccc1,9.24% (active)
6,CN(CCO)c1cccc2c1S(=O)(=O)N(Cc1cn(Cc3ccc(C(F)(F)F)cc3)nn1)Cc1ccccc1O2,-1.94%
7,COc1cccc(CSc2nnc(-c3cccnc3)n2Cc2ccccc2)c1,-1.8%
8,COC(=O)C[C@@H]1CC[C@@H]2[C@@H](COc3ccc(NC(=O)Nc4ccc(F)c(F)c4)cc3C(=O)N2C)O1,1.31%
9,O=C(CSc1nc2ccccc2n1Cc1ccccc1)NNC(=S)Nc1ccccc1,5.43%
10,Cc1cc(C(=O)NN=C/C=C/c2ccco2)n[nH]1,-5.03%
11,Cc1ccc(-n2c(SCC(=O)Nc3ccc(S(=O)(=O)Nc4nccs4)cc3)nnc2-c2ccncc2)cc1,-0.27%
12,C(=C\c1ccccc1)/CSc1nnc(-c2cccnc2)n1Cc1ccco1,-2.99%
13,CN(C)c1ccc(NC(=S)N(CCc2ccccc2)C2CC(=O)N(c3c(Cl)cccc3Cl)C2=O)cc1 (centres undefined),2.09%
14,CC1C(=O)N(Cc2cn(CC3CCCCC3)nn2)CCS(=O)(=O)N1Cc1ccc(-c2cccc(N(C)C)c2)cc1 (centres undefined),-2.56%
15,COc1ccc(CN2C/C(=C/c3ccccc3)N3C(=O)C[C@@H](c4ccccc4)N=C23)c(OC)c1,4.01%
16,COC(=O)c1cccc(NS(C)(=O)=O)c1,-1.45%
17,O=C(CSc1nc2ccc(Nc3nc(N4CCOCC4)nc(N4CCOCC4)n3)cc2s1)NCc1ccco1,-1.45%
18,O=C(CSc1nc2ccccc2s1)NN=Cc1ccc(O)cc1O,3.8%
19,C=CCC[C@@H](Cc1ccc(F)cc1)C(=O)O[C@H](CNC(=O)[C@H](CC=C)CC(=O)N(CCO)Cc1ccccc1)c1ccccc1,13.4% (active)
20,COc1ccc(C(=O)OCCN2CCN(C3CN(Cc4cn(Cc5ccccc5F)nn4)S(=O)(=O)C3)CC2)cc1OC (centres undefined),-4.52%
21,O=C(COC(=O)CCc1nc2ccccc2c(=O)[nH]1)Nc1ccc(N2CCOCC2)cc1,-2.52%

row,SMILES,inhibition
1,Nn1c(SCC(=O)Nc2ccc(S(N)(=O)=O)cc2)nnc1-c1n[nH]c2c1CCC2,-1.11%
2,CN(C)S(=O)(=O)c1cccc(C(=O)N/N=C\c2ccco2)c1,1.33%
3,CCOC(=O)[C@]12CCCC=C1N(CCCOC)C(=O)[C@@H]2CC(=O)N1CCOCC1,2.05%
4,CCCCNC(=O)C[C@@H]1C(=O)N(CCc2ccc(Cl)cc2)C2=CCCC[C@]21C(=O)OCC,-1.53%
5,O=C(NN1C(=O)C2C3C=CC(O3)C2C1=O)c1ccccc1 (centres undefined),0.75%
6,COc1ccc(Cl)cc1NC(=O)COC(=O)C(CC(C)C)N1C(=O)C2CC=CCC2C1=O (centres undefined),18.9% (active)
7,CCN(C(=O)[C@@H](C1CC1)[C@@H](O)c1ccc2ccccc2c1)c1ccccc1,-1.62%
8,Cc1ccccc1CS(=O)(=O)Cc1ccc(C(=O)Nc2ccc(Cl)cc2)o1,-7.43%
9,O=C(C1CCCN1S(=O)(=O)c1ccccc1)N1CCc2ccccc2C1 (centres undefined),1.33%
10,CC(C)CNc1cccc2c1S(=O)(=O)N(Cc1cn(Cc3ccccc3C(F)(F)F)nn1)Cc1ccccc1O2,-9.08%
11,C=CCN1C(=O)[C@@H](CC(=O)NCCCOCCCC)[C@]2(C(=O)OCC)CCCCC/C=C/12,-0.06%
12,CC(=O)OC12CCCN(C1)/C(=C/c1ccncc1)C2 (centres undefined),-1.16%
13,C=CCC[C@@H](Cc1ccc(F)cc1)C(=O)OC[C@H](Cc1c[nH]c2ccccc12)NC(=O)[C@@H](CC=C)CC(=O)N(CCO)Cc1ccccc1,20.9% (active)
14,O=C(Nc1nc2ccc(Cl)cc2s1)c1cc(-c2ccc(Cl)cc2)nc2ccccc12,-5.76%
15,COC1=C[C@H](C(=O)NCCNC(C)=O)[C@H](C)[C@@H](c2ccccc2)CC1=O,-1.19%
16,COc1ccc2c(c1)CN1CN(CCc3ccccc3)S(=O)(=O)CC21 (centres undefined),-6.46%
17,C=CS(=O)(=O)N(Cc1nnn(Cc2ccccc2)c1Br)[C@H](C(=O)OC)C(C)C,2.02%
18,CC(C)(C)[C@H]1C=C(C(=O)NCc2ccccc2)O[C@@H](OCc2ccc(CO)cc2)C1,2.4%
19,O=C(c1ccncc1)N1CC[C@H]2[C@H](CCCN2Cc2ccc(F)cc2)C1,1.14%
20,COc1ccnc(C(=O)N2CCC(Oc3cccnc3)CC2)c1,1.66%
21,CCOC(=O)C1CCN(C(=O)C(C)(C)NC(=O)Nc2ccccc2Cl)CC1,-3.66%
